# SKOV3 invasion = Primary qHTS assay for Inhibitors of ovarian cancer metastasis using an organotypic tumor microenvironment (TME) model | SKOV3ip1-GFP adhesion/invasion on 3D omental model, fluorescence | Potency, µM (highest dose often 45.8 µM), for the others: at the highest dose activity change, negative = inhibition, most hits filed as inhibitors | 0.1% of 46,000 active | AID 1963576, 2024;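 note: potency is the fitted concentration of half-maximal effect; plate controls were DMSO wells for no effect and tomatine positive control wells for full effect; nearly all actives have a fitted effect of over 65% in size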
#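 qHTS, 4-pt dose (0.36-46 umol/L); SKOV3ip1-GFP, 1,200 cells/well, no FBS; primary omental fibroblast/mesothelial co-culture 48 h pre-grown; 2 h RT + 16 h 37 C; PBS wash, 4% PFA; GFP count 488/509 nm.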
# NTMT1 inhibitor = Primary qHTS for Inhibitors of N-terminal methyltransferase 1 (NTMT1): MTaseGlo Assay; N-terminal Xaa-Pro-Lys N-methyltransferase 1 (Homo sapiens), Q9BV86; NTMT1 MTase-Glo SAH luminescence, purified enzyme; Potency, µM (doses to about 114 µM), inactives show at the top dose activity change, negative = inhibition, most hits filed as inhibitors; 2.5% of 59,000 active; AID 1645870, 2021;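 note: potency is the fitted concentration of half-maximal effect; plate controls were DMSO vehicle for no effect and no enzyme for full effect; nearly all actives have a fitted effect of over 65% in size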
# Target sequence (Q9BV86 whole entry, looked up): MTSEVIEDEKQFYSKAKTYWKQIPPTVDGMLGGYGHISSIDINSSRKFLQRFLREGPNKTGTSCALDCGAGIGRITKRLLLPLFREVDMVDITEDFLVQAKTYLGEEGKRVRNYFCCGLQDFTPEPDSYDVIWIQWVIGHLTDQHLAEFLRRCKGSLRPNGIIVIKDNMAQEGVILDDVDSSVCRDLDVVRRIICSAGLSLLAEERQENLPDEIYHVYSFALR
# HTT-AS promoter = Primary qHTS for Identification of Small Molecule Activators of Huntingtin-Antisense Promoter Activity | HEK293 HTT-AS promoter firefly luciferase reporter, 24 h; response scale: percent change from vehicle, -100% = no light | Potency, µM (titrated, usually from 57.5 µM), inactives show at the top dose activity change, positive = activation, actives largely listed as activators | 0.24% of 48,000 active; note: potency is the fitted concentration of half-maximal effect; nearly all actives have a fitted effect of over 55% in size
#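 Firefly luciferase signal from promoter-reporter HEK293 cells was scaled between vehicle (0%) and zero RLU (-100%). Compounds were tested at final concentrations of up to 57.5 uM over 24 h at 37 degrees C. PTC124 at 50 uM final served as control inhibitor.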
# HTT promoter inh = Primary qHTS for Identification of Small Molecule Inhibitors of Huntingtin Promoter Activity. 0.93% of 48,000 active. HEK293 HTT promoter firefly luciferase reporter, 24 h. AID 1508623, 2021. Potency, µM (doses to about 57.5 µM), for inactives: at the highest dose activity change, negative = inhibition, actives largely listed as inhibitors; note: potency is the fitted concentration of half-maximal effect; nearly all actives have a fitted effect of over 50% in size
#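 HEK293 luciferase promoter-reporter cells (2,500/well) plated 24 h, then compounds added at up to 57.5 uM final for 24 h at 37 °C. Firefly luminescence by Dual-Glo, normalized to vehicle (0%) and zero RLU (-100%).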
# DYRK1A KinaseGlo = Assay for Inhibitors of Dual-Specificity Tyrosine-(Y)-Phosphorylation Regulated Kinase 1A (Kinase-Glo assay). shares compounds with NTMT1 inhibitor. recombinant DYRK1A, Kinase-Glo ATP depletion luminescence. Potency, µM (series often up to 76.9 µM), for the others: at the highest dose activity change, negative = inhibition, actives largely listed as inhibitors. 80% of 100 active
# CLK4 KinaseGlo = Confirmation Assay for Inhibitors of CDC-like Kinase 4 (Kinase-Glo Assay): SAR round 2; shares compounds with NTMT1 inhibitor; recombinant Clk4, Kinase-Glo ATP luminescence, 4.5 h; Potency, µM (highest dose often 76.9 µM), for the others: at the highest dose activity, negative = inhibition, most hits filed as inhibitors; 90% of 90 active; AID 493204, 2011
# NNMT inh = Counterscreen qHTS for Inhibitors of N-terminal methyltransferase 1 (NTMT1): NNMT MTaseGlo assay; shares compounds with NTMT1 inhibitor; NNMT MTase-Glo luminescence, SAH detection; Potency, µM (series often up to 57.1 µM), inactives show at the top dose activity, negative = inhibition, actives largely listed as inhibitors; 10% of 120 active; AID 1645878, 2021
# * = called active by the depositor; ? = inconclusive; . = not tested or not shown; [ ] = another dose, or the depositor's remark. Shown are actives, neighbours in structure and some others; about 2.5% of the full set was active somewhere. Calls come from the whole dose curve; as a rule, active = well fitted curve in the direction sought with a large enough effect; inconclusive = small, poorly fitted or top-dose-only effect, or another doubt; inactive = no such curve, though single readings can be large; an effect the other way counts as inactive or inconclusive.
SMILES,SKOV3 invasion,NTMT1 inhibitor,HTT-AS promoter,HTT promoter inh,others
CCCC1(CCC)CCC2(CCN(CCCN(CC)CC)C2)CC1,.,22µM*,.,.,NNMT inh=-15%
CC1=C2C(=O)C=C(CO[C@@H]3O[C@H](CO)[C@@H](O)[C@H](O)[C@H]3O)[C@@H]2[C@H]2OC(=O)[C@H](C)[C@@H]2[C@@H](O)C1,.,11%[29.8 µM],.,.,
C[C@@H](O)c1ccc(-c2ccc3ncnc(NCc4cccs4)c3c2)o1,.,-10%[57.5 µM],.,.,CLK4 KinaseGlo=1.5µM*
O=C1CCCC2=C1C(c1[nH]ncc1Cl)NC(=NCCc1ccccc1)N2 (configuration not stated),.,-4%,.,.,
C[C@]12CC[C@@H]3c4ccc(O)c(O)c4CC[C@H]3[C@@H]1CCC2=O,.,28µM*,.,.,NNMT inh=35µM*
Cc1csc(CNc2ncnc3ccc(-c4ccc(C(C)O)o4)cc23)n1 (configuration not stated),.,?,.,.,CLK4 KinaseGlo=1µM*
O=C(Nc1ccccc1Br)N[C@@H]1CCN(c2ccc(C(F)(F)F)cn2)C1,1%,1%,-8%,-4%,
FC1(F)Oc2ccc(-c3ccc4ncnc(NCc5cccs5)c4c3)cc2O1,.,6%,.,.,DYRK1A KinaseGlo=?
O=Cc1ccc(-c2ccc3ncnc(NCc4cccs4)c3c2)o1,.,?,.,.,CLK4 KinaseGlo=26µM*
CC(C)=CCC[C@](C)(O[C@@H]1O[C@H](CO[C@@H]2O[C@H](CO)[C@@H](O)[C@H](O)[C@H]2O)[C@@H](O)[C@H](O)[C@H]1O)C1CC[C@]2(C)[C@@H]1[C@H](O)CC1[C@@]3(C)CC[C@H](O[C@@H]4O[C@H](CO)[C@@H](O)[C@H](O)[C@H]4O[C@@H]4O[C@H](CO)[C@@H](O)[C@H](O)[C@H]4O)C(C)(C)[C@@H]3CC[C@]12C (some centres not stated),.,-8%[12.6 µM],.,.,
Clc1ccccc1-c1ccc2ncnc(NCc3cccs3)c2c1,.,5%,.,.,
Clc1cccc(-c2ccc3ncnc(NCc4cccs4)c3c2)c1,.,-23%,.,.,
c1coc(-c2ccc3ncnc(NCc4cccs4)c3c2)c1,.,-14%,.,.,DYRK1A KinaseGlo=6.5µM*
CCOc1cc(N2CCC(O)CC2)ccc1Nc1ncc2c(n1)N(C)c1ccccc1C(=O)N2C,4%,?,-25%,24%,
C[C@]12CC[C@@H]3c4ccc(O)cc4CC[C@H]3[C@@H]1C[C@@H](O)[C@@H]2O,.,?,-2%,2%,

# Bioassay records deposited in PubChem BioAssay by National Center for Advancing Translational Sciences (NCATS).
